Measurements taken from PubChem BioAssay AID1159580 (chemical genetic matrix, 2015).
The campaign covered roughly 5,500 compounds. About 2,000 (36%) were called active. Inconclusive results (about 18%) are left out. No stated cut-off is given here; in the data, active means normalized growth mostly below about 0.91 (no sharp cut-off); inconclusive means no clear call, values can overlap the other calls; inactive means mostly above about 0.92. The list shows a part of the results.

Assay: chemical genetic growth profiling, strain panel (AID 1159580);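 further: tested at 20 µM; growth read once vehicle control cultures reached saturation at 30 °C; 1 = growth at the plate median or of vehicle wells; lower values mean less growth of the strain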
Conditions: S. cerevisiae deletion strains, growth OD

Measured: normalized growth

CC(CC(=O)C1OC1(C)C)C1C(=O)CC2(C)C3=CCC4C(C)(C)C(OC5OCC(O)C(O)C5O)CCC45CC35C(O)CC12C (configuration not stated)
inactive: locus YAL021C, strain ccr4, active compounds read low 1.03 | locus YAL026C, strain drs2, active compounds read low 1.01 | locus YAL030W, strain snc1, active compounds read low 1.04 | locus YBL061C, strain skt5, active compounds read low 1.02 | locus YBR009C, strain hhf1, active compounds read low 1.02 | locus YBR023C, strain chs3, active compounds read low 1.01 | locus YBR171W, strain sec66, active compounds read low 1.03 | locus YBR231C, strain swc5, active compounds read low 1.02 | locus YBR279W, strain paf1, active compounds read low 1.02 | locus YCL011C, strain gbp2, active compounds read low 1.02 | locus YCL016C, strain dcc1, active compounds read low 1 | locus YCL061C, strain MRC1, active compounds read low 1.02 | locus YCL069W, strain vba3, active compounds read low 1.01 | locus YCR088W, strain abp1, active compounds read low 1.02 | locus YDL005C, strain med2, active compounds read low 1.03 | locus YDL040C, strain nat1, active compounds read low 1.02 | locus YDR001C, strain nth1, active compounds read low 1.02 | locus YDR069C, strain doa4, active compounds read low 1.03 | locus YDR137W, strain rgp1, active compounds read low 1.04 | locus YDR159W, strain sac3, active compounds read low 1.04 | locus YDR195W, strain ref2 1.01 | locus YDR297W, strain sur2, active compounds read low 1.02 | locus YDR334W, strain swr1, active compounds read low 1.01 | locus YDR335W, strain msn5, active compounds read low 1.02 | locus YDR392W, strain spt3, active compounds read low 1.03 | locus YEL003W, strain gim4, active compounds read low 1.02 | locus YEL037C, strain rad23, active compounds read low 1.04 | locus YEL061C, strain CIN8 (second series), active compounds read low 1.02 | locus YER015W, strain faa2, active compounds read low 1.02 | locus YER016W, strain bim1, active compounds read low 1.02 | locus YER111C, strain swi4, active compounds read low 1.03 | locus YER155C, strain BEM2 (second series), active compounds read low 1.03 | locus YFR010W, strain ubp6, active compounds read low 1.03 | locus YGL167C, strain pmr1, active compounds read low 1.03 | locus YGL173C, strain kem1, active compounds read low 1.02 | locus YGL227W, strain vid30, active compounds read low 1.02 | locus YGL240W, strain doc1, active compounds read low 1.03 | locus YGL253W, strain hxk2, active compounds read low 1.01 | locus YHR013C, strain ard1, active compounds read low 1.08 | locus YHR027C, strain rpn1, active compounds read low 1.02 | locus YHR142W, strain chs7, active compounds read low 1.01 | locus YJL092W, strain hpr5, active compounds read low 1.02 | locus YJL095W, strain BCK1 (second series), active compounds read low 1.03 | locus YJL115W, strain asf1, active compounds read low 1.01 | locus YJL129C, strain trk1, active compounds read low 1.01 | locus YJL154C, strain vps35, active compounds read low 1.02 | locus YJL164C, strain tpk1, active compounds read low 1.01 | locus YJL166W, strain qcr8, active compounds read low 1.02 | locus YJL187C, strain SWE1, active compounds read low 1.02 | locus YKL160W, strain elf1, active compounds read low 1.03 | locus YKR026C, strain gcn3, active compounds read low 1.03 | locus YKR091W, strain srl3, active compounds read low 1.03 | locus YLL001W, strain dnm1, active compounds read low 1.01 | locus YLL026W, active compounds read low 1.02 | locus YLL041C, strain sdh2, active compounds read low 1.01 | locus YLR027C, strain aat2, active compounds read low 1.03 | locus YLR221C, strain rsa3, active compounds read low 1.02 | locus YLR258W, strain gsy2, active compounds read low 1.01 | locus YLR262C, strain YPT6 (second series), active compounds read low 1.05 | locus YLR320W, strain mms22, active compounds read low 1.04 | locus YLR342W, strain FKS1, active compounds read low 1.01 | locus YLR357W, strain rsc2, active compounds read low 1.02 | locus YLR370C, strain arc18, active compounds read low 1.02 | locus YLR384C, strain iki3, active compounds read low 1.02 | locus YML120C, strain ndi1, active compounds read low 1.02 | locus YMR058W, strain fet3, active compounds read low 1.02 | locus YMR125W, strain sto1, active compounds read low 1.03 | locus YMR129W, active compounds read low 1.02 | locus YMR205C, strain PFK2, active compounds read low 1.03 | locus YMR231W, strain pep5, active compounds read low 1.01 | locus YNL071W, strain lat1, active compounds read low 1.01 | locus YNL209W, strain ssb2, active compounds read low 1.02 | locus YNL248C, strain rpa49, active compounds read low 1.02 | locus YNL322C, strain KRE1 (second series), active compounds read low 1.03 | locus YNR049C, strain mso1, active compounds read low 1.02 | locus YOR001W, strain rrp6, active compounds read low 1.02 | locus YOR070C, strain gyp1, active compounds read low 1.01 | locus YOR080W, strain dia2, active compounds read low 1.03 | locus YOR083W, strain WHI5, active compounds read low 1.02 | locus YOR106W, strain vam3, active compounds read low 1.03 | locus YOR265W, strain rbl2, active compounds read low 1.01 | locus YOR270C, strain vph1, active compounds read low 1.02 | locus YOR290C, strain snf2, active compounds read low 1.02 | locus YPL051W, strain arl3, active compounds read low 1.02 | locus YPL078C, strain atp4, active compounds read low 1.02 | locus YPL106C, strain sse1, active compounds read low 1.04 | locus YPL240C, strain hsp82, active compounds read low 1.04
